# Compound activity (PubChem)
# IP6K1 inh = blocks human inositol hexakisphosphate kinase 1. activity change, % (series mostly up to about 58 µM). Q92551. IP6K1 kinase, ADP-Glo luminescence, 2 h; active compounds read low. actives 0.81% (n = 140,000). AID 1645851; in the data active = activity change below about -25%
# Target sequence (Q92551 whole entry, looked up): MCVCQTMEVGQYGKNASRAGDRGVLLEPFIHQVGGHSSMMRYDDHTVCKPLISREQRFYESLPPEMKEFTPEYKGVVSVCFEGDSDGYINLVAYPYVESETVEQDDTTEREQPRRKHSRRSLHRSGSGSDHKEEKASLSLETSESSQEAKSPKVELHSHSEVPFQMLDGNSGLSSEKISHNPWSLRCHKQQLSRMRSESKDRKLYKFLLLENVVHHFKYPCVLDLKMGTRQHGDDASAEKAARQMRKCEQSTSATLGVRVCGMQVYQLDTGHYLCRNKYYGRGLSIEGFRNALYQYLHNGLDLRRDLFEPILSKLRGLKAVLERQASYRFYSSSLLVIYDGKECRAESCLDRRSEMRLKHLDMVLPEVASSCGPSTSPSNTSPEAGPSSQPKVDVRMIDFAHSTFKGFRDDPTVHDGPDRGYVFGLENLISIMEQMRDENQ
#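 ADP-Glo luminescence measures ADP made by human IP6K1 during a 2 h RT reaction with ATP/IP6 (mix at 1.3 mM/130 uM); top library doses 57.5 and 19.1 uM final.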
# SNCA expr inhib = SNCA gene expression inhibition; HEK-293 SNCA-luciferase knock-in, luminescence, 24 h; Potency, µM (titrated, usually from 57.2 µM), for the others: at the highest dose activity change, negative = inhibition, usual class: inhibitors; actives 0.17% (n = 140,000); AID 1671194;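 note: potency is the fitted concentration of half-maximal effect; plate controls were DMSO cells for no effect and cell-free wells for full effect; nearly all actives have a fitted effect of over 45% in size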
# GPT2 inh = inhibitors of human GPT2 alanine aminotransferase; Q8TD30; Recombinant GPT2, coupled pyruvate oxidase/HRP Amplex Red fluorescence; Potency, µM (doses to about 57.7 µM), inactives show at the highest dose activity change, negative = inhibition, actives largely listed as inhibitors; actives 0.25% (n = 100,000); AID 1671188; note: potency is the fitted concentration of half-maximal effect; nearly all actives have a fitted effect of over 60% in size
#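 GPT2 10ng/uL, a-KG 250uM, L-Ala 2mM, HEPES pH7.5 + 0.0001% Tween; 30 min RT. Then Amplex mix (PO/HRP/ThPP), 30 min RT dark, fluorescence. AOA 50uM used as positive control.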
# SNCA viab count = reduces viability of HEK-293 SNCA reporter cells | HEK-293-SNCA-luc viability, GF-AFC fluorescence, 24 h | Potency, µM (doses to about 57.1 µM), for inactives: top-dose activity change, negative = cytotoxicity, actives largely listed as cytotoxic | actives 0.12% (n = 150,000);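 note: potency is the fitted concentration of half-maximal effect; 0% = DMSO-treated cells and -100% = medium-only wells without cells; nearly all actives have a fitted effect of over 30% in size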
#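 Cytotoxicity counterscreen: after 24 h compound treatment of genome-edited SNCA-luciferase HEK-293 cells, live-cell protease substrate GF-AFC read by fluorescence after 30 min; activity scaled between DMSO (0%) and medium-only (-100%), curves Hill-fitted.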
# IP6K1 inh cnf = confirmation of human IP6K1 inhibitors; shares compounds with IP6K1 inh; recombinant IP6K1 kinase, ADP-Glo luminescence, 2 h; Potency, µM (highest dose often 49 µM), for inactives: at the highest dose activity change, negative = inhibition, most hits filed as inhibitors; actives 13% (n = 1,200); note: potency is the fitted concentration of half-maximal effect; nearly all actives have a fitted effect of over 65% in size
# Starred values were filed as active, the others as inactive; i = inactive; ? = inconclusive; · = no result given; ! = repeats disagree; [ ] = dose if it differs, or a comment. Most compounds without a hit are left out; they make up all but 1% or so of the library. Unless noted, calls come from the whole dose curve; as a rule, active = well fitted curve in the direction sought with a large enough effect; inconclusive = small, poorly fitted or top-dose-only effect, or another doubt; inactive = no such curve, though single readings can be large; an effect the other way counts as inactive or inconclusive. Unless noted, % is set by controls: 0 for no effect and ±100 for the full control effect.
SMILES,IP6K1 inh,SNCA expr inhib,GPT2 inh,SNCA viab count,IP6K1 inh cnf
Cc1cc(Cl)ccc1NC(=O)CCn1ccn2nc3c(c2c1=O)CCCC3,0,-24%,i,-3%,·
Cc1cc(C(=O)NC[C@@H]2CC[C@H]3C[C@@H]2C3(C)C)ccc1Cl,7,?,3%[88.5 µM],-12%[87.6 µM],·
COCCn1c(CO)nnc1C1CC(NC(=O)C2(C)CCCC2)C1 (stereo unspecified),-28*,6%,-1%[11.5 µM],-1%,-12%
CCOc1ccccc1NC(=O)Cn1nc2c3cc(F)ccc3n(Cc3cccc(C)c3)cc-2c1=O,-34*,7%,·,-5%,9%
Cc1ccc(-n2ncc(C(=O)NCc3cccs3)c2C2CCN(C(=O)OC(C)(C)C)CC2)c(C)c1,-33*,?,·,-17%,-4%
CCOc1ccc(/C=C(\C#N)C(=O)Nc2sc3c(c2C(=O)OC)C(C(=O)OC)CC3)cc1OC (stereo unspecified),-29*,-12%,·,-4%,2.9µM*
Cc1ccc2c(c1)N(C(=O)N1CCC(C(=O)NCCc3ccccc3)CC1)CC(C)O2 (stereo unspecified),7,-3%,·,-11%,·
NC(=O)c1ccc(Nc2cnc3ccc(-c4ccccc4)nn23)cc1,-29*,61%[87.6 µM],-29%[88.5 µM],9%[87.6 µM],-22%
Cc1ccc(-c2cc3nccc(-c4cc([N+](=O)[O-])ccc4O)n3n2)cc1,-25*,?,·,?,?
CC(C)(C)Cn1c(N)nc2ccc(-c3[nH]c(C(C)(C)C)nc3-c3ccc(F)cc3)nc21,-25*,27µM*,4%,?,6%
CCNc1ncc(C(=O)N2CCCC(Nc3ccc(OC)cc3)C2)cn1 (stereo unspecified),6,5%,i,11%,·
Cc1ccoc1C(=O)N1C[C@@H](CO)[C@H](c2ccccn2)C1,-40*,21%,-13%,-8%,11%
Clc1ccc2nc(N3CCC(NCCc4cccnc4)CC3)sc2c1,10,49%,-3%,1%,·
Cc1ccc(CNC(=O)Nc2cccc(-c3ccc(N4CCOCC4)nn3)c2)cc1,-13,-5%,i,-1%,·
COc1ccc(OC)c(CN2CCCn3nc(C)c(-c4ccccc4C(C)C)c32)c1,19,?,i,-29%[87.6 µM],·
CCOc1ccc(Nc2nc(-c3c(C)nc4ccccn34)cs2)cc1,-10,-21%,?,?,·
COc1ccc(C)cc1Nc1nc(-c2cccc(Cl)c2)c2c(n1)-c1ccccc1OC2,-14,21%,·,1%,·
COc1ccc(-c2cn3c(n2)sc2cc(C(=O)NCCCN4CCCCCC4)ccc23)cc1,-62*,46%,·,-26%,-4%
CCOc1ccc(-c2cc(C(=O)Nc3ccc(NC(C)=O)cc3)no2)cc1,-27*,14%,·,12%,-5%
CCN1C(C(=O)c2ccccc2)=C(OC(=O)COc2ccccc2)c2ccccc2S1(=O)=O,-29*,?,·,?,?
CCCCc1nn(CC(=O)NCC2Cc3ccccc3CN2C)c(=O)n1CC (stereo unspecified),-30*,-8%,1%[11.5 µM],-5%,-7%
O=C(NCc1cccs1)C1CN(C2CCCC2)C(=O)N1 (stereo unspecified),-12,3%[87.6 µM],i,-4%[12.5 µM],·
CCCc1ccc(-c2nc(C3CCOC3)no2)cc1 (stereo unspecified),22,6%,0%,-6%,·
Cc1nc2cc(-c3cccc(F)c3)nn2c(C)c1CCC(=O)NCCc1ccccc1,-8,13%,·,-1%,·
c1cc(Nc2cc(C3CC3)[nH]n2)nc(Nc2ccc3nc[nH]c3c2)n1,-27*,·,i,-36%,?
SMILES,IP6K1 inh,SNCA expr inhib,GPT2 inh,SNCA viab count,IP6K1 inh cnf
CCOc1nccn2c(-c3ccc(CNc4ccc(OC)nc4)cc3)cnc12,-36*,-29%[87.6 µM],?,-8%[87.6 µM],?
COc1ccc(OC)c(CNC(=O)C23CCC=C2N(C2CCCC2)C(=O)CC3)c1 (stereo unspecified),5,68%,-5%,?,·
N#Cc1ccc(-c2cnc3[nH]cc(NC(=O)c4cccnc4)c3c2)cc1,-28*,·,-6%,-17%,?
Cn1c(SCC(=O)Nc2ccccc2)nnc1-c1ccccc1,-34*,47%,·,-7%,-5%
CC1CCN(c2ccc(-c3cccc(N)c3)nn2)CC1,-44*,1.4µM*,1%,-19%,?
COc1ccc(CN2CCNc3cc(Nc4cccnc4)ncc3C2)cc1O,-21,17%[87.6 µM],0%[88.5 µM],-22%[87.6 µM],·
CCCc1nc(C(=O)N2C[C@H](c3cccc(OC)c3)[C@@H](N)C2)cs1,-26*,13%,-2%[11.5 µM],-1%,-3%
Cc1ccccc1C(=O)OCc1cc(=O)n2nc(C3CCCCC3)sc2n1,10,12%,·,-9%,·
CN(Cc1cccc(C(F)(F)F)c1)Cc1cccs1,3,5%[87.6 µM],i,-2%[87.6 µM],·
COc1cc(C(C)C)c(Oc2cnc(N)nc2N)cc1I,-29*,·,i,2%,?
Cc1ccc(-c2noc(CNC(=O)c3ccccc3)n2)cc1,-31*,30%,·,-9%,?
Cc1cc(C(=O)NCC2CC2)c2c(C3CCCNC3)noc2n1 (stereo unspecified),5,-19%,i,-6%,·
COc1ccccc1-c1cccc(CN2CCC(NC(=O)c3ccc(C)cc3)CC2)c1,5,-1%,1%,1%,·
COc1cccc(CNC(=O)Nc2cccc(-c3ccc(N4CCOCC4)nn3)c2)c1,-39*,?,?,-3%,?
FC(F)(F)c1ccccc1-c1nc(NCc2ccc(Cl)cc2)c2ccccc2n1,·,·,·,·,-2%
O=C(NCc1ccc2c(c1)OCO2)c1nc(-c2ccc(Cl)cc2)c2cnccn12,0,156%,2%,23%,·
Cc1ccc(-c2csc3ncnc(Nc4ccc(C(=O)O)cc4)c23)cc1,-25*,22%,·,-6%,-25%
O=C(c1ccc(N2CCCC2)nc1)N1CCC(N2CCOCC2)CC1,1,-18%,-21%,-13%,·
CCOCCNc1ncnc2c1CN(C1CCCNCC1)C(=O)CN2C (stereo unspecified),-28*,13%,-8%,5%,-9%
CCCCCNC(=O)c1ccc2c(c1)nc(C)n2-c1cccc(C)c1,4,48%,·,-6%,·
O=C1CO[C@H]2CCN(Cc3c[nH]c4ccccc34)CC[C@@H]2N1Cc1ccccc1,-4,4%[87.6 µM],-9%[88.5 µM],-10%[87.6 µM],·
COc1cc2nc(N3CCN(C)CC3)nc(NC3CCN(Cc4ccccc4)CC3)c2cc1OC,-11,·,-26%,?,·
Cc1ccc(NCc2cccn2-c2nnc(N3CCC(C(=O)NCc4ccc(OC(C)C)cc4)CC3)s2)cc1,-10,?,·,-8%,·
Brc1ccc2nc(SCCOc3ccccc3)[nH]c2c1,-32*,78%,·,9%,?
COc1cccc(CC(=O)NCc2nnc3cc(-c4nc(C5CC5)no4)ccn23)c1,-5,10%,i,-4%,·
